Ecoli rRNA inh – reduced GFP signal of wild-type E. coli, primary screen, bacterial rRNA inhibitor project, GFP/RFP fluorescence, OD600, single point; E. coli WT GFP vs humanized-ribosome RFP mutants, 24 h; hits give low values; DMSO median 0, no signal -100; hit rate 1.6% among 350,000; GFP signal change (wild-type ribosome), % (test concentration not listed);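 active = significant combined selectivity score with lowered wild-type GFP, culture density cut under 30%, mutant RFP and density less affected; inactive = any of these conditions unmet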
FGF22 binding – binders of human FGF22 protein, primary screen, FGF22 synaptogenesis inhibitor project, biophysical, thermal shift, single point; Fibroblast growth factor 22 (Homo sapiens), Q9HCT0; recombinant FGF22 thermal shift, SYPRO orange fluorescence; percent of sucrose octasulfate shift, DMSO zero; activity (Tm shift, normalised), % at 9.99 µM; hit rate 1.5% among 340,000; AID 651658, 2012;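 active = mean Tm shift, scaled 0 neutral to 100 positive control, at about 1.3% or above, every replicate too, limit read from the data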
ADAM17 inh – ADAM17 inhibitors, primary screen, biochemical, QFRET; Disintegrin and metalloproteinase domain-containing protein 17 (Homo sapiens), P78536; recombinant ADAM17, EDANS/DABCYL FRET peptide cleavage; inhibition, % at 6.95 µM; hit rate 0.83% among 370,000; AID 720648, 2013;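 active = inhibition above the mean of compounds lying between control limits plus 3 SD, set per campaign, cut at about 8.5% in these data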;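 also: 0% = DMSO-only wells as the low control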
Target sequence (P78536 215-824 limits assumed): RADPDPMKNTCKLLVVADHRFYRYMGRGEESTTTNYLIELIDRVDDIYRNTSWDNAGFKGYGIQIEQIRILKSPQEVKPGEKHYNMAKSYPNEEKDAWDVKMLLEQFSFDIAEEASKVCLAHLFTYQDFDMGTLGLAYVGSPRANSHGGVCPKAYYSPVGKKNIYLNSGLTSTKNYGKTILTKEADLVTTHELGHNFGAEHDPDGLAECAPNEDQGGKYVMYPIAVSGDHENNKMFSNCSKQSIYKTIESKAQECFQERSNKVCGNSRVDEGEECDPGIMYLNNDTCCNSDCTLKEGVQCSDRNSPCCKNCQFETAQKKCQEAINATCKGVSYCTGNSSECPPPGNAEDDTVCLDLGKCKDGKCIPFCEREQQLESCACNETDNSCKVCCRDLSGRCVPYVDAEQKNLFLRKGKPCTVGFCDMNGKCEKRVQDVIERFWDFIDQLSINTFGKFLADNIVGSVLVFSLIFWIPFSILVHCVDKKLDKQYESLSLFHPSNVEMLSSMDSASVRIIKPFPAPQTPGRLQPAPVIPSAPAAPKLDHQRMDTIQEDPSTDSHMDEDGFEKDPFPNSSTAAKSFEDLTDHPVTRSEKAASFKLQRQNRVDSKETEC
KLK7 zymogen act – proKLK7 zymogen activators, primary screen, biochemical, fluorescence intensity; Kallikrein-7 (Homo sapiens), P49862; AID 652039, 2013; activation, % at 7 µM; hit rate 0.9% among 370,000; purified proKLK7, EDANS-DABCYL substrate fluorescence; 100% is mature enzyme control, 0% vehicle;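 active = activation above the mean of all tested compounds plus 3 SD, computed per campaign excluding outliers beyond control limits, cut at about 13% in these data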
ADAM10 inh – human ADAM10 inhibitors, primary screen, biochemical, QFRET, HTS | AID 720582, 2013 | hit rate 0.62% among 370,000 | recombinant ADAM10, EDANS/DABCYL FRET peptide cleavage, 3 h | inhibition, % at 7 µM;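 active = inhibition above a per-campaign cutoff equal to the mean of compounds falling between control-based bounds plus 3 SD, cut at about 20% in these data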;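 also: 0% = DMSO wells while the 100% control is not disclosed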
ADAM10 counter – ADAM10 inhibitors, counter-screen for ADAM17 exosite inhibitor project, biochemical, FRET, human ADAM10; hit rate 47% among 2,900; inhibition, % at 6.95 µM; recombinant ADAM10, EDANS/DABCYL FRET peptide cleavage, 3 h; AID 743256, 2014; shares compounds with ADAM17 inh;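 active = mean inhibition over the triplicate runs exceeds the activity threshold set in the earlier primary screen, cut at about 20% in these data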;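 also: 0% = DMSO wells and 100% = marimastat wells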
ADAM17 confirm – ADAM17 inhibitors, hit retest, confirmation, biochemical, QFRET peptide cleavage | shares compounds with ADAM17 inh | recombinant ADAM17, EDANS/DABCYL QFRET peptide cleavage | inhibition, % at 6.95 µM | hit rate 65% among 2,900;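 active = mean inhibition across replicates above the hit cutoff set in the primary screen, cut at about 8.5% in these data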;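 also: 0% = DMSO wells and 100% = marimastat wells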
The depositor's hits bear a star; i = inactive; . = no result given. Hits are enriched below; roughly 3.8% of the tested compounds scored in any of these assays.

SMILES | Ecoli rRNA inh | FGF22 binding | ADAM17 inh | KLK7 zymogen act | ADAM10 inh | ADAM10 counter | ADAM17 confirm
O=C(Cc1cccnc1)N1CC(=O)N2[C@@H](CO)[C@H](c3ccc(-c4cccc(F)c4)cc3)[C@@H]2C1 | 0 | . | . | . | . | . | .
CCOC(=O)c1c(NC(=O)/C=C\C(=O)O)sc(C)c1-c1ccccc1 | -39 | 43 | -4 | 0 | -9 | . | .
CC(=O)Nc1ccc(Nc2cc(C(C)C)nc3c(-c4ccccc4)c(C)nn23)cc1 | 2 | 0 | -42 | -24 | -73 | . | .
CC(C)C[C@H](NC1(C(=O)NCCc2c[nH]c3ccccc23)CCC1)C(=O)NCCCc1ccccc1 | . | . | 8.8* | . | 6 | 11 | 6
Cc1cnc(C(=O)N(c2ccc(N3CCOCC3)cc2)C2C(=O)Nc3ccccc3N=C2c2ccc3c(c2)OCO3)cn1 (centres undefined) | 3 | 0 | 11* | 1 | 7 | 11 | 9.8*
CCCn1c(O)c(N=NC(=O)CNC(=O)Cc2ccc(OC)cc2)c2ccccc21 | -3 | 0 | 9.7* | 0 | 1 | 5 | 6
C[C@@]12C(=O)N(c3ccccc3)C(=O)N1[C@@H]1c3ccccc3OC[C@@H]1[C@H]2c1ccccc1 | -10 | 0 | 3 | 0 | 15 | . | .
COc1cccc2cc(/C(=N/O)c3ccc(Br)cc3)oc12 | -18 | 0 | 12* | 1 | 13 | 16 | 11*
Cc1ccc(-c2nn(-c3ccccc3)cc2C=C2SC(=S)N(CCS(=O)(=O)O)C2=O)cc1 | -1 | 1 | 1 | -1 | 11 | . | .
CN(Cc1ccccc1)C(=O)c1ccc(NC(=O)Cc2ccc(NC(=O)C3CCCN(C(=O)C4CCCCC4)C3)cc2)cc1 (centres undefined) | 4 | 41 | 10* | 0 | 15 | 14 | 5
COc1ccc(-c2ccc([C@H]3[C@H](CO)N4C(=O)CN(C(=O)c5ccccn5)C[C@@H]34)cc2)cc1 | 0 | . | . | . | . | . | .
Cc1nnc(NC(=O)C2CCN(S(=O)(=O)c3cc([N+](=O)[O-])ccc3Cl)CC2)o1 | -7 | 0 | -5 | -1 | -8 | . | .
Cc1ccc(CNC(=O)Cn2ccc3cc(S(=O)(=O)N4CCCCCC4)ccc32)cc1 | 4 | 0 | 8.8* | 0 | 3 | -3 | 7
Cn1cc(C(=O)c2ccc(Cl)cc2Cl)cc1C(=O)N/N=C(\N)COc1ccc(Cl)cc1 | -18 | 0 | 11* | -1 | 16 | 22* | 16*
CC(C)COc1ccc(CSCCNC(=S)Nc2ccccc2)cc1 | . | . | 9.1* | 0 | 17 | 29* | 13*
O=C1c2ccccc2S(=O)(=O)N1CC(O)COc1ccc(Cl)cc1 (centres undefined) | . | . | -5 | -1 | -10 | . | .
CCn1c2ccccc2c2cc(NC(=O)CNCC3CCCO3)ccc21 (centres undefined) | -11 | 0 | -1 | 0 | -12 | . | .
COc1ccc(-n2nnnc2SCC(=O)c2cccc(OC)c2)cc1 | 4 | 0 | 10* | 0 | 7 | 8 | 8
O=C(CCNC(=O)c1ccc(Cl)cc1)NCCC1=CCCCC1 | -5 | 42 | 8.7* | 1 | 4 | 14 | 9.2*
C/C=C/c1ccc2c(c1)O[C@@H](CN(C)C(=O)CN1CCOCC1)[C@H](C)CN([C@H](C)CO)S2(=O)=O | 1 | 0 | . | . | . | . | .
Cc1noc(C)c1NC(=O)N[C@@H]1C=C[C@H](CC(=O)NCc2ccc(Cl)c(Cl)c2)O[C@H]1CO | 4 | 0 | . | . | . | . | .
O=C(Nc1ccc(F)cc1)c1ccccc1Oc1ccc(C(F)(F)F)cc1[N+](=O)[O-] | . | . | 11* | 1 | 17 | 23* | 12*
CC(C)CNS(=O)(=O)c1ccc(CCC(=O)Nc2cc(Cl)ccc2Oc2ccccc2)cc1 | . | . | 9.7* | -5 | 19 | 39* | 21*
O=C(OC(C(=O)Nc1cc(Cl)cc(Cl)c1)c1ccccc1)C1=COCCO1 (centres undefined) | . | . | 9.8* | 0 | 14 | 31* | 15*
CCOC(=O)Cn1c(C(=O)OCC)cc2sccc21 | 0 | . | 9.2* | 0 | 1 | 3 | 7
SMILES | Ecoli rRNA inh | FGF22 binding | ADAM17 inh | KLK7 zymogen act | ADAM10 inh | ADAM10 counter | ADAM17 confirm
COc1cc2nc3n(c(=O)c2cc1OC)-c1cc2ccccc2cc1C(=O)NC3Cc1ccccc1 (centres undefined) | 4 | 0 | 2 | -1 | 10 | . | .
COC(=O)[C@@]1(Cc2ccc(F)cc2)[C@H]2c3cc(C(=O)N(C)C)n(Cc4ccccc4)c3C[C@H]2CN1C(=O)c1ccccc1 | -4 | 0 | 9.4* | 0 | 5 | -7 | 0
CCCCCCCNC(=O)COc1ccc2c(c1)C(=O)CC(C)(C)O2 | . | . | -462 | -5 | i | . | .
COc1ccc(Nc2nc(C)c(-c3ccccc3)s2)cc1 | . | . | 9.1* | 0 | 9 | -16 | 1
C[C@@H]1CN([C@H](C)CO)C(=O)c2cc(NS(=O)(=O)c3ccc(F)cc3)ccc2O[C@@H](C)CCCCO[C@@H]1CN(C)Cc1ccncc1 | 0 | 0 | . | . | . | . | .
O=C(c1ccc(CSc2nc3ccncc3[nH]2)cc1)N1CCN(c2cccc(Cl)c2)CC1 | -2 | 0 | 9.1* | 0 | 15 | 28* | 15*
CCOC(=O)[C@]12CCC=C1N(Cc1ccccc1)C(=O)[C@H](CC(=O)NCc1ccc(C)o1)C2 | 1 | 0 | -4 | 0 | -13 | . | .
O=C(CCc1ccc(S(=O)(=O)N2CCOCC2)cc1)N1CCCC1 | . | . | -3 | 0 | 2 | . | .
CC1=C(C(=O)OCc2ccccc2)C(/C=C/c2ccccc2)NC(=S)N1 (centres undefined) | . | . | 12* | 0 | 18 | 30* | 15*
COc1ccc(NC(=O)Nc2ccc3c(c2)CC(=O)N([C@H](C)CO)C[C@H](C)[C@H](CN(C)C(=O)Nc2ccc(F)cc2)O3)cc1 | 4 | -1 | . | . | . | . | .
CCCCCCN1C[C@H](n2cc(C3CC3)nn2)[C@@H](O)C[C@@H]1c1ccc(C)cc1 | -11 | 0 | 15* | 0 | 13 | 17 | 8
Cc1nc(-c2ccccn2)nc(SCC(=O)N2CCOCC2)c1Cl | . | 0 | -2 | 0 | -5 | . | .
O=C(O)CSC1CC(=O)N(c2ccc(Cl)c(Cl)c2)C1=O (centres undefined) | . | . | 1 | 0 | 4 | . | .
CCC1C(=NO)C(CC)C(c2ccccc2)NC1c1ccccc1 (centres undefined) | -27 | 0 | 17* | -1 | 16 | 15 | 10*
